Results filed as inconclusive are left out. The source made the active and inactive calls. Unless noted, the call rests on the fitted dose curve; in most records, active means well fitted curve in the direction sought with a large enough effect; inconclusive means small, poorly fitted or top-dose-only effect, or another doubt; inactive means no such curve, though single readings can be large; an effect the other way counts as inactive or inconclusive.
Assays:
UISO = assay: qHTS assay to identify novel small-molecules to repurpose for Merkel cell carcinoma treatment (AID 1296009); details: MCC and control cell lines, CellTiter-Glo viability, 72 h; series mostly up to 46 µM; further: on the % scale 0 is the no-effect control and ±100 the full control effect; nearly all actives have a fitted effect of over 60% in size
How it was run: (§1)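 Cells were incubated with compound for 72 hr at 37 degree celsius before CellTiter-Glo addition. Luminescence was normalized with no-cell wells as full cytotoxicity and DMSO as baseline.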

WaGa = assay: as above; details: MCC and control cell lines, CellTiter-Glo viability, 72 h; series mostly up to 46 µM
How it was run: as §1

C33A = assay: Primary qHTS to identify gynecologic anti-cancer compounds using libraries of approved drugs and bioactive compounds (AID 1345084); details: Gynecologic cancer cell panel viability, ATPlite luminescence, 48 h; series mostly up to 57.5 µM; further: on the % scale 0 is the no-effect control and ±100 the full control effect; nearly all actives have a fitted effect of over 55% in size
How it was run: (§2)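 In this quantitative HTS, cell killing is estimated from loss of ATP-dependent luciferase light. Cells see five compound concentrations over a 48 h exposure.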

CAOV3 = assay: as above; details: Gynecologic cancer cell panel viability, ATPlite luminescence, 48 h; series mostly up to 57.5 µM
How it was run: as §2

CASKI = assay: as above; details: Gynecologic cancer cell panel viability, ATPlite luminescence, 48 h; series mostly up to 57.5 µM
How it was run: as §2

Es-2 = assay: as above; details: Gynecologic cancer cell panel viability, ATPlite luminescence, 48 h; series mostly up to 57.5 µM
How it was run: as §2

HeLa = assay: as above; details: Gynecologic cancer cell panel viability, ATPlite luminescence, 48 h; series mostly up to 57.5 µM
How it was run: as §2

Hek293T = assay: as above; details: Gynecologic cancer cell panel viability, ATPlite luminescence, 48 h, control line for the selectivity index; series mostly up to 57.5 µM
How it was run: as §2

JEG-3 = assay: as above; details: Gynecologic cancer cell panel viability, ATPlite luminescence, 48 h; series mostly up to 57.5 µM
How it was run: as §2

OV90 = assay: as above; details: Gynecologic cancer cell panel viability, ATPlite luminescence, 48 h; series mostly up to 57.5 µM
How it was run: as §2

PA-1 = assay: as above; details: Gynecologic cancer cell panel viability, ATPlite luminescence, 48 h; series mostly up to 57.5 µM
How it was run: as §2

SKOV3 = assay: as above; details: Gynecologic cancer cell panel viability, ATPlite luminescence, 48 h; series mostly up to 57.5 µM
How it was run: as §2

Tov-21-G = assay: as above; details: Gynecologic cancer cell panel viability, ATPlite luminescence, 48 h; series mostly up to 57.5 µM
How it was run: as §2

Tov112D = assay: as above; details: Gynecologic cancer cell panel viability, ATPlite luminescence, 48 h; series mostly up to 57.5 µM
How it was run: as §2

[1] = Drug repurposing screens with cells derived from glioblastoma tumor samples (AID 1345199); details: GBM patient neurospheres viability, ATP luminescence, 48 h; further: nearly all actives have a fitted effect of over 40% in size; further: potency means the concentration at half of the fitted maximal effect; on activity, negative = cell killing: on the % scale 0 is the no-effect control and ±100 the full control effect
How it was run: (§3)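 Four patient lines of CD133+ GBM neurospheres were screened at several concentrations; hits were retested in those lines plus three slower-growing GBM lines, using 48-hour treatment and ATP-based viability.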

astro = assay: as above; details: viability, ATP luminescence, 48 h; series mostly up to 45.9 µM
How it was run: as §3

[2] = molecular target: Nuclear receptor subfamily 1 group I member 2 (Rattus norvegicus) (UniProt Q9R1A7); assay: qHTS assay for small molecule activators of the rat pregnane X receptor (rPXR) signaling pathway (AID 651751; call rule not given here; further: 0% is about no effect); details: rPXR reporter cells, luciferase (One-Glo), 24 h
Chain of Nuclear receptor subfamily 1 group I member 2 (Rattus norvegicus) (Q9R1A7 whole entry, looked up): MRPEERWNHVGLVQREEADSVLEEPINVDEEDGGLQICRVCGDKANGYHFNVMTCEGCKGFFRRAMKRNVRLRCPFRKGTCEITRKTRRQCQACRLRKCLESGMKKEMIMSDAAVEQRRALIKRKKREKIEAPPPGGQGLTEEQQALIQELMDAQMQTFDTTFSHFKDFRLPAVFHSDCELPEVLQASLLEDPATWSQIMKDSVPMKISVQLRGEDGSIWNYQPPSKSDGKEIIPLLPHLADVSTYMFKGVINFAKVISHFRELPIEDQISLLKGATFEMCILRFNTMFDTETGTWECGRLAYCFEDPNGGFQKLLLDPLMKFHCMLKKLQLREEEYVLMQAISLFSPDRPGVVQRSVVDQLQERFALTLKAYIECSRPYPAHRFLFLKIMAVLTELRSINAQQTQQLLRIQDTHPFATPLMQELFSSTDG

[3] = qHTS assay for small molecule activators of the human pregnane X receptor (PXR) signaling pathway (AID 720659; call rule not given here; further: 0% is about no effect)
[4] = at 20 µM (top of the series), tumour line C
[5] = at 21.2 µM (top of the series), tumour line B
[6] = at 21.2 µM (top of the series), tumour line D
[7] = at 21.3 µM (top of the series), tumour line A
[8] = at 45.9 µM (top of the series), tumour line B
[9] = at 45.9 µM (top of the series), tumour line D
[10] = at 46 µM (top of the series), tumour line A
[11] = at 46.1 µM (top of the series), tumour line C

CN[C@@H]1[C@H](O)[C@H](NC)[C@H]2O[C@@]3(O)C(=O)C[C@@H](C)O[C@H]3O[C@@H]2[C@H]1O
inactive: outcome (UISO) | outcome (WaGa) | outcome (C33A) | outcome (CAOV3) | outcome (CASKI) | outcome (Es-2) | outcome (HeLa) | outcome (Hek293T) | outcome (JEG-3) | Potency (OV90) | outcome (PA-1) | outcome (SKOV3) | outcome (Tov-21-G) | outcome (Tov112D) | activity, negative = cell killing [1, 4] -1.47% | activity, negative = cell killing [1, 5] -21.3% | activity, negative = cell killing [1, 6] 0.484% | activity, negative = cell killing [1, 7] -6.42%

NC(N)=NCCN1CCCCCCC1
inactive: activity change, negative = cytotoxicity (UISO) 18% [at 0.597 µM] | activity change, negative = cytotoxicity (WaGa) 12.9% [at 0.597 µM] | activity change, negative = cytotoxicity (C33A) 9.99% [at 0.462 µM] | activity change, negative = cytotoxicity (CAOV3) -2.11% [at 0.462 µM] | activity change, negative = cytotoxicity (CASKI) -2.55% [at 0.462 µM] | activity change, negative = cytotoxicity (Es-2) -4.19% [at 0.462 µM] | activity change, negative = cytotoxicity (HeLa) 0.1% [at 0.462 µM] | activity change, negative = cytotoxicity (Hek293T) -4.03% [at 0.462 µM] | activity change, negative = cytotoxicity (JEG-3) -3.39% [at 0.462 µM] | activity change, negative = cytotoxicity (OV90) -3.97% [at 0.462 µM] | activity change, negative = cytotoxicity (PA-1) 8.5% [at 0.462 µM] | activity change, negative = cytotoxicity (SKOV3) 6.07% [at 0.462 µM] | activity change, negative = cytotoxicity (Tov-21-G) 1.66% [at 0.462 µM] | activity change, negative = cytotoxicity (Tov112D) 3.26% [at 0.462 µM] | activity, negative = cell killing [1, 4] -8.56% | activity, negative = cell killing [1, 5] -5.86% | activity, negative = cell killing [1, 6] 12.5% | activity, negative = cell killing [1, 7] -16.2% | outcome (astro)

Cn1c(=O)c2c(ncn2CCO)n(C)c1=O
inactive: outcome (UISO) | outcome (WaGa) | outcome (C33A) | outcome (CAOV3) | outcome (CASKI) | outcome (Es-2) | outcome (HeLa) | outcome (Hek293T) | outcome (JEG-3) | Potency (OV90) | outcome (PA-1) | outcome (SKOV3) | outcome (Tov-21-G) | outcome (Tov112D) | activity, negative = cell killing [1, 8] -5.04% | activity, negative = cell killing [1, 9] -0.441% | activity, negative = cell killing [1, 10] -29% | activity, negative = cell killing [1, 11] -21.7% | outcome (astro)

O=C(O)CCC(=O)O
inactive: outcome (UISO) | outcome (WaGa) | outcome (C33A) | outcome (CAOV3) | outcome (CASKI) | outcome (Es-2) | outcome (HeLa) | outcome (Hek293T) | outcome (JEG-3) | Potency (OV90) | outcome (PA-1) | outcome (SKOV3) | outcome (Tov-21-G) | outcome (Tov112D) | activity, negative = cell killing [1, 8] -11.8% | activity, negative = cell killing [1, 9] -1.31% | activity, negative = cell killing [1, 10] -19% | activity, negative = cell killing [1, 11] 36.7% | outcome (astro)

C/C=C/C(=O)N(CC)c1ccccc1C
inactive: outcome (UISO) | outcome (WaGa) | outcome (C33A) | outcome (CAOV3) | outcome (CASKI) | outcome (Es-2) | outcome (HeLa) | outcome (Hek293T) | outcome (JEG-3) | Potency (OV90) | outcome (PA-1) | outcome (SKOV3) | outcome (Tov-21-G) | outcome (Tov112D) | activity, negative = cell killing [1, 4] -3.94% | activity, negative = cell killing [1, 5] 0.996% | activity, negative = cell killing [1, 6] -17.6% | activity, negative = cell killing [1, 7] -13.7% | outcome (astro)

O=C(Cn1ccnc1[N+](=O)[O-])NCCO
inactive: outcome (UISO) | outcome (WaGa) | outcome (C33A) | outcome (CAOV3) | outcome (CASKI) | outcome (Es-2) | outcome (HeLa) | outcome (Hek293T) | outcome (JEG-3) | Potency (OV90) | outcome (PA-1) | outcome (SKOV3) | outcome (Tov-21-G) | outcome (Tov112D) | activity, negative = cell killing [1, 8] -12.6% | activity, negative = cell killing [1, 9] -6.24% | activity, negative = cell killing [1, 10] -16.3% | activity, negative = cell killing [1, 11] -12.1% | outcome (astro)

CC(C)(C)NCC(O)COc1cccc2c1CCC(=O)N2 (configuration not stated)
inactive: outcome (UISO) | outcome (WaGa) | outcome (C33A) | outcome (CAOV3) | outcome (CASKI) | outcome (Es-2) | outcome (HeLa) | outcome (Hek293T) | outcome (JEG-3) | Potency (OV90) | outcome (PA-1) | outcome (SKOV3) | outcome (Tov-21-G) | outcome (Tov112D) | activity, negative = cell killing [1, 4] -4.91% | activity, negative = cell killing [1, 5] -10.6% | activity, negative = cell killing [1, 6] 12.4% | outcome (astro)

CC(=O)OC[C@H]1O[C@@](COC(C)=O)(O[C@H]2O[C@H](COC(C)=O)[C@@H](OC(C)=O)[C@H](OC(C)=O)[C@H]2OC(C)=O)[C@@H](OC(C)=O)[C@@H]1OC(C)=O
inactive: outcome (UISO) | outcome (WaGa) | outcome (C33A) | outcome (CAOV3) | outcome (CASKI) | outcome (Es-2) | outcome (HeLa) | outcome (Hek293T) | outcome (JEG-3) | Potency (OV90) | outcome (PA-1) | outcome (SKOV3) | outcome (Tov-21-G) | outcome (Tov112D) | activity, negative = cell killing [1, 8] -8.85% | activity, negative = cell killing [1, 9] -9.16% | activity, negative = cell killing [1, 10] -28.7% | activity, negative = cell killing [1, 11] 2.01% | outcome (astro)

C=CCNC(N)=S
inactive: outcome (UISO) | outcome (WaGa) | outcome (C33A) | outcome (CAOV3) | outcome (CASKI) | outcome (Es-2) | outcome (HeLa) | outcome (Hek293T) | outcome (JEG-3) | Potency (OV90) | outcome (PA-1) | outcome (SKOV3) | outcome (Tov-21-G) | outcome (Tov112D) | activity, negative = cell killing [1, 8] -3.35% | activity, negative = cell killing [1, 9] -8.91% | activity, negative = cell killing [1, 10] -13.7% | activity, negative = cell killing [1, 11] -3.97% | max response [2] -5.15% | outcome [3]

NNC(=O)CP(=O)(c1ccccc1)c1ccccc1
inactive: outcome (UISO) | outcome (WaGa) | outcome (C33A) | outcome (CAOV3) | outcome (CASKI) | outcome (Es-2) | outcome (HeLa) | outcome (Hek293T) | outcome (JEG-3) | Potency (OV90) | outcome (PA-1) | outcome (SKOV3) | outcome (Tov-21-G) | outcome (Tov112D) | activity, negative = cell killing [1, 8] -1.23% | activity, negative = cell killing [1, 9] -15% | activity, negative = cell killing [1, 10] -19.4% | activity, negative = cell killing [1, 11] -12.7% | outcome (astro)

CCN(CC)CCc1nc(-c2ccccc2)no1
inactive: outcome (UISO) | outcome (WaGa) | outcome (C33A) | outcome (CAOV3) | outcome (CASKI) | outcome (Es-2) | outcome (HeLa) | outcome (Hek293T) | outcome (JEG-3) | Potency (OV90) | outcome (PA-1) | outcome (SKOV3) | outcome (Tov-21-G) | outcome (Tov112D) | activity, negative = cell killing [1, 4] -35.3% | activity, negative = cell killing [1, 5] 0.0715% | activity, negative = cell killing [1, 6] 5.97% | activity, negative = cell killing [1, 7] -18.4% | outcome (astro)

CCN(CC)CC1CCCCN1CC(=O)N1c2ccccc2C(=O)Nc2cccnc21 (configuration not stated)
active: Potency ([1]; tumour line A) 20 µM
inactive: outcome (UISO) | outcome (WaGa) | outcome (C33A) | outcome (CAOV3) | outcome (CASKI) | outcome (Es-2) | outcome (HeLa) | outcome (Hek293T) | outcome (JEG-3) | Potency (OV90) | outcome (PA-1) | outcome (SKOV3) | outcome (Tov-21-G) | outcome (Tov112D) | activity, negative = cell killing [1, 8] -15.7% | activity, negative = cell killing [1, 9] -5.02% | activity, negative = cell killing [1, 11] -18.7% | outcome (astro)

— PubChem BioAssay (NCATS)
